Test results reported in PubChem BioAssay (NCI).
The panel holds about 83,000 compounds, 20% with a hit somewhere; the sample as a whole holds those more often.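 Activity criterion: percent growth below 10, measured after cells in 96-well plates were exposed to a single compound concentration for 48 hours.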 A number with no mark means an inactive call. Activity calls are given as the source filed them.

Each molecule was assayed on MDA-MB-468 breast (assay: NCI-60 one-dose screen, 48 h (100 = growth as untreated, 0 = no growth, -100 = all killed)). Conditions: 10 µM unless noted.

| SMILES | growth |
| --- | --- |
| CC(C)C[C@H](NC(=O)Cn1ccc(NCc2ccccc2)cc1=O)B(O)O | -41.2% (active) |
| O=[N+]([O-])c1ccc2[nH]c(=S)n(/C=C(/c3ccc(Cl)cc3Cl)S(=O)(=O)Cc3ccc(Cl)cc3Cl)c2c1 | 111% |
| NNC(=O)c1nc2ccccc2[nH]1 | 126% |
| O=C(CSc1nnc(-c2cnccn2)n1-c1ccccc1)c1ccc(Cl)cc1 | 97.6% |
| c1ccc(-c2cc3cc4ccccc4cn3c2)cc1 | 79.8% |
| O=[N+]([O-])c1ccc2c(N=Nc3ccc4ccccc4c3O)c(O)cc(S(=O)(=O)O)c2c1 | 106% |
| Cc1cccc2ccccc12 | 103% |
| COc1ccc(CNC(=O)[C@H](O)[C@@H](N)Cc2ccccc2)cc1 | 106% |
| Cc1ccc(-c2nc3nc(-c4ccccc4)nc(N4CCCN(S(C)(=O)=O)CC4)c3o2)cc1 | 121% |
| CCc1c(C)c2ccc(O)c(-c3cc(-c4ccccc4)c(C#N)c(=O)[nH]3)c2oc1=O | 102% |
| COc1ccc(C2=NN(/C=C3\SC(=O)NC3=Nc3ccc(F)cc3)C(c3ccc(F)cc3)C2)cc1 (stereo unspecified) | 101% |
| CCc1ccc(C2=NN(c3ccc(S(C)(=O)=O)cc3)C(=O)CC2)cc1 | 50.7% |
| CC(=O)O[C@H]1C(=O)[C@@]2(C)[C@H]([C@H](OC(=O)c3ccccc3)[C@]3(O)C[C@H](OC(=O)[C@H](OC(=O)CCC(=O)OC4CCC(S/N=C(N)/N=C(\N)N(C)C)CC4)[C@@H](NC(=O)c4ccccc4)c4ccccc4)C(C)=C1C3(C)C)[C@]1(OC(C)=O)CO[C@@H]1C[C@@H]2O (stereo partly specified) | -6.44% (active) |
| O=C(c1ccc(Cl)cc1)C1[C@H](c2ccc(Cl)cc2)[C@@H](c2ccccc2)NC12C(=O)Nc1ccc(Br)cc12 (stereo partly specified) | 45.8% |
| CN1CCCc2cc(/C=C3\SC(=S)N(C(Cc4ccc(O)cc4)C(=O)O)C3=O)ccc21 (stereo unspecified) | 93.6% |
| CCCCn1c(-c2ccc(C(=O)O/N=C(\N)c3ccc4c(c3)OCO4)cc2)nc(-c2ccccc2)c1-c1ccccc1 | 73.8% |
| C#Cc1nc(C2=C(C)C(O)/C(=N/O)C2)cs1 (stereo unspecified) | 74.5% |
| O=C(O)/C=C/c1cn(-c2ccccc2)nc1-c1ccc(F)cc1 | 104% |
| C=C1C(=O)O[C@H]2[C@H]1CC/C(Cn1cc(-c3cc(C)c(C)cc3C)nn1)=C\CC[C@@]1(C)O[C@@H]21 | -75.6% (active) |
| CCCCOc1nc2c(C)cccc2cc1C1CNC(=O)c2ccccc2N1 (stereo unspecified) | 51.6% |
| CCN(CC)CCCC(C)Nc1nc(-c2ccc(OC)cc2)nc2cc(Cl)ccc12 (stereo unspecified) | 34.8% |
| O=C(CCN1C(=O)/C(=C/c2ccccc2)SC1=S)N1CCOCC1 | 51.9% |
| O=C1c2cc(Cl)ccc2Oc2cc([N+](=O)[O-])ccc2N1c1ccc(F)cc1F | 91.6% |
| Nc1cc(C(=O)O)[nH]c(=S)n1 | 95.3% |
| Oc1ccc(/C=N/N=C2c3ccccc3-c3ccccc32)c(O)c1 | -1.47% (active) |
| O=C1Nc2ccc(Br)cc2/C1=N/c1nc(-c2ccccc2)cs1 | 99.8% |
